Measurements published in PubChem BioAssay AID1454 (National Center for Advancing Translational Sciences (NCATS), 2008).
In all, about 130,000 compounds went through this assay and about 550 (0.42%) were called active. Inconclusive results (about 4%) are left out. Calls follow the shape of the dose curve; as a rule, active = well fitted inhibition curve with a large enough effect; inconclusive = small, poorly fitted or top-dose-only effect, or effect the other way; inactive = flat fitted curve, though single readings scatter. The full list was thinned out, with actives kept by preference.

Test: qHTS Assay for Inhibitors of the ERK Signaling Pathway using a Homogeneous Screening Assay; Stimulation with EGF; also: nearly all actives have a fitted effect of over 55% in size
Conditions: HEK293-V1b, EGF-stimulated phospho-ERK AlphaScreen; series mostly up to 11.5 µM
In short: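 V1b-HEK293, 1% FBS o/n; cpd 30 min 37C; EGF 25 nM final, 5 min; lyse 10 min; AlphaScreen beads 5 h RT. Normalized DMSO basal vs EGF max; Hill AC50.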
Potency is read from the fitted curve at half-maximal effect.

Potency, active:
Cc1nn(-c2ccccc2)c(Cl)c1/C=C/C(=O)c1ccc(O)cc1 15.8 µM
CN=C1C=C/C(=N/N=c2\ccn(O)cc2C)C=C1C 17.8 µM
Cc1cc(C)nc(S/C=C/C(=O)c2ccccc2)n1 22.4 µM
CCOC(=O)C1=C(c2ccc(OC)cc2)C(=O)c2ccccc2C1=O 31.6 µM
O=c1oc2ccccc2cc1-c1csc(Nc2ccc(O)cc2)n1 39.8 µM
Cc1cccc(N=Nc2c(C)[nH]n(-c3ccccc3)c2=O)c1 7.08 µM
COc1ccc(NC(=S)NCC2CCN(c3ccc(OC)cc3)C2)cc1 (stereo unspecified) 25.1 µM
Brc1ccc(Nc2c3c(nc4ncnn24)CCC3)cc1 25.1 µM

Potency, inactive:
C=C(C)c1cccc(C(C)(C)NC(=O)NCCN(CC)CC)c1
CC(C)N(Cc1nc(-c2ccc3c(c2)OCO3)no1)CC1CCC(=O)N1 (stereo unspecified)
CCOc1ccc(/C=C(/NC(=O)c2ccccc2)C(=O)NCCC(=O)O)cc1
O=C(Cc1ccc(F)cc1)N1CCN=C1SCc1cccc([N+](=O)[O-])c1
N#C/C(=C\N1CCOCC1)S(=O)(=O)c1ccc(Cl)cc1
CCOC(=O)c1c(C)oc(C)c(C(=O)OCC)c1=O
CCC(C)NC(=O)CN(C1CCCCC1)S(C)(=O)=O (stereo unspecified)
CN(C)/C=C(/C(=O)c1ccc(F)cc1)S(=O)(=O)c1ccc(F)cc1
CC(=O)N(OCc1ccc(OC(C)C)c(Cl)c1)C(C)=O
CN(C)c1ccc(/C=N/NC(=O)C(O)c2ccc(Br)cc2)cc1 (stereo unspecified)
Cc1cc(=O)oc2c(C(=O)c3ccccc3)c(OCC(N)=O)ccc12
NS(=O)(=O)c1ccc(CCNC(=O)c2ccc(Cl)cc2[N+](=O)[O-])cc1
CCC(=O)OCCNc1nc(-c2ccccc2)nc2ccccc12
CCN(CC)CCn1cnc2c1c(=O)n(CCOC(=O)c1cc(OC)c(OC)c(OC)c1)c(=O)n2C
CCNC(=O)COc1cc(C)c(Br)c(C)c1
O=C(NCCc1ccccn1)c1cccnc1Oc1ccc(Cl)cc1
Cc1nn(CC(=O)N/N=C/c2ccc(F)cc2)c(C)c1[N+](=O)[O-]
CCN1CCN(C(=O)c2ccc(CN(c3ccc(C)c(C)c3)S(C)(=O)=O)cc2)CC1
O=C(O)c1n[nH]nc1-c1ccccc1
CCNc1nc(-c2cc3ccccc3o2)cs1
Cc1cc(C)c2c(NC(=O)C3CC3)nn(C)c2n1
O=S(=O)(Nc1n[nH]c(C(F)(F)F)n1)c1ccccc1
O=C1CC2(CC(c3ccc(Cl)cc3)=NO2)C(=O)N1c1ccccc1 (stereo unspecified)
CCOCCCNC(=O)C(NC(=O)Cc1c[nH]c2ccccc12)c1ccc(OC)cc1 (stereo unspecified)
O=C(Nc1cc(Cl)cc(Cl)c1)C(NCCCO)c1ccccc1 (stereo unspecified)
COc1ccc(Cc2nnc(NC(=O)c3cc(OC)c(OC)c(OC)c3)s2)cc1OC
COc1ccc(OCC(O)CNCCNc2nccc(C(F)(F)F)n2)cc1 (stereo unspecified)
Cc1nc(S(=O)(=O)c2ccc(Br)cc2)nc2c1CCC2
CN(C)CCCn1c(SCCN2C(=O)c3ccccc3C2=O)nc2ccccc2c1=O
CC(C)(C)NC(=O)NCc1ccco1
COCCNc1nc2nonc2nc1N1CCCC1c1nccs1 (stereo unspecified)
Cc1cc(Oc2ccc(Cl)cc2)nc(SCC(=O)c2ccccc2)n1
C=CCOc1c(CNn2cn[nH]c2=S)cccc1OC
O=C(NN1C(=O)C2C(C1=O)C1C=CC2C12CC2)c1ccccc1Cl (stereo unspecified)
Cc1cccc(-n2c(Cc3cc(=O)[nH]c(=O)[nH]3)nnc2SCC(=O)Nc2cccc(C(F)(F)F)c2)c1
O=C(CC(=O)N/N=C\c1ccc(F)cc1)NCCc1ccccc1
Clc1ccc(Nc2ncnc3c2nnn3Cc2ccccc2)cc1
O=S(=O)(c1cccc(-c2nnc3n2CCCCC3)c1)N1CCOCC1
Cc1cccc(N2CCN(Cc3nc(C4CC4)no3)CC2)n1
Cc1ccnc(NC(=O)c2ccc(Cl)c([N+](=O)[O-])c2)c1
Cc1cc(=O)[nH]c(S)c1C#N
CSc1ccc(/C=N\NC(=O)CC(=O)NC(C)C)cc1
CCN(CC)CCNC(=O)c1ccc(NS(=O)(=O)c2ccc3c(c2)OCCO3)cc1
O=C(COC(=O)c1ccc(Cl)nc1)NCc1cccs1
O=C(CCNc1n[nH]c(=O)[nH]c1=O)N/N=C\c1ccc(Br)cc1
COc1ccc(CCc2nnc(CCC(=O)NCc3cnn(-c4ccccc4C)c3)o2)cc1
CC1=NN(c2ccccc2)C(=O)C1C(=O)c1ccc([N+](=O)[O-])cc1 (stereo unspecified)
COc1ccc(C/C(N)=N/OC(=O)c2ccco2)cc1OC
CCNC(=O)c1ccc(OCC(=O)Nc2ccc(F)cc2)c(OC)c1
CC(=O)Nc1ccc(NC(=O)CSc2ncnc3c2cnn3Cc2ccccc2)cc1
O=C1CN(C(=O)CN2C(=O)NC3(CCCCC3)C2=O)c2ccccc2N1
Cc1cc(OCCCC(=O)NCCN2C(=O)S/C(=C\c3cccnc3)C2=O)ccc1Cl
O=C(COC(=O)c1ccccc1)Nc1cccc(S(=O)(=O)N2CCOCC2)c1
CC(C)C1Nc2c(C(=O)O)cccc2C(Nc2ccccc2C(=O)O)C1(C)C (stereo unspecified)
CCC/C(C)=N\Nc1nc2c(c(=O)n(C)c(=O)n2C)n1C
CC1=NNC(=O)C1CCC(=O)N/N=C(\C)c1ccc(Cl)cc1 (stereo unspecified)
Cn1c(SCC(=O)N2CCOCC2)nnc1-c1ccc2ncccc2c1
O=C(NCc1ccco1)C(=O)c1cn(CC(=O)N2CCCCCC2)c2ccccc12
O=C(NC1(C(F)(F)F)NC(=O)N(C2CCCCC2)C1=O)c1ccco1 (stereo unspecified)
Cc1c(C(=O)O)nnn1-c1nonc1N
CN(CCOc1ccccc1)Cc1nc2cc(Cl)ccc2c(=O)[nH]1
COc1ccc2nc(Nc3nc(-c4cc5ccccc5oc4=O)cs3)sc2c1
O=C(CN1CCN(Cc2ccc(F)cc2Cl)C1=O)NCc1cccs1
COC(=O)c1cc(S(=O)(=O)N2CCC(C(N)=O)CC2)oc1C
COc1ccc(N=Nc2ccc(O)c(P(=O)(c3ccccc3)c3ccccc3)c2)cc1
O=C(NNC(=S)NC(=O)c1cn(-c2ccccc2)nc1-c1ccccc1)c1ccncc1
Oc1ccc(N=Cc2c(O)ccc3ccccc23)cc1
Cc1nn(CCOc2ccc(Br)cc2)c(C)c1[N+](=O)[O-]
Oc1ccc(-c2nnc(Nc3ccccc3)c3ccccc23)cc1
OCC1(Cc2ccccc2C(F)(F)F)CCN(Cc2ccncc2)CC1
Cc1ccc(OCC(=O)Nc2nnc(-c3ccco3)s2)cc1
O=C(NCc1ccccc1Cl)C1CCN(S(=O)(=O)N2CCOCC2)CC1
O=C(/C=C/c1ccccc1)Oc1coc(CSc2ncccn2)cc1=O
O=C(COc1ccc(Cl)cc1[N+](=O)[O-])N1CCCCC1
CCN(CC)CCCN=Cc1c(O)n(-c2ccc(C)cc2)c(=O)c2ccccc12
O=C1CC(c2c(F)cccc2Cl)C(n2cncn2)C(O)=C1C1NCCc2ccccc21 (stereo unspecified)
CSc1ccc(CN(C)CC(=O)NCc2ccc(F)cc2)cc1
O=C(N/N=C1\CCSC1)c1cc(Cl)ccc1O
CC(C)n1cnc2c(Nc3cccc(Cl)c3)nc(N(CCO)CCCO)nc21
CCC(C)N1C(=S)SC(C)(C)C1N(O)C(=O)NC1CCCCC1 (stereo unspecified)
Cc1ccc(N/C=C/C(=O)c2ccccc2)cc1C
CC1CCc2c(nc3ncnn3c2Nc2ccc(OC(F)(F)F)cc2)C1 (stereo unspecified)
CC1CCCCC1NC(=O)CO/N=C/c1ccc(OC(F)F)cc1 (stereo unspecified)
Oc1oc(-c2ccccc2Br)nc1/C=N/c1ccccn1
CN(Cc1cc2cc(F)ccc2[nH]1)Cc1nc(-c2cnccn2)no1
O=C(CSc1nc2ccccc2s1)Nc1ccc(C(=O)O)cc1
CCOc1ccc(C2NC(=S)NC3=C2CCc2ccccc23)cc1 (stereo unspecified)
CSc1ccccc1C(=O)NCc1ccccc1
CCN(CC)CCCSc1nc2ccccc2s1
NCCCCCC(=O)N/N=C/c1ccc2nccnc2c1
C/C(=N/NC(=O)CC(=O)N/N=C(\C)c1ccc([N+](=O)[O-])cc1)c1ccc([N+](=O)[O-])cc1
CS(=O)(=O)N(CC(=O)N1CCCC1)Cc1ccccc1
COc1ccc(Cl)cc1C(=O)NNC(=O)c1nc2nc(C)cc(C)n2n1
Oc1ccc2ccccc2c1C=Nc1ccccc1
COc1ccccc1Cn1c(CO)nc2ccccc21
CC1(C)CC(N(Cc2ccccc2)C(=O)Cc2ccccc2)CCO1 (stereo unspecified)
Cc1ccc(C(=O)Nc2nc(N)n(-c3ccccc3)n2)cc1
Cn1nc(C(F)(F)F)cc1-c1ccc(/C=C(\C#N)C(=O)c2cccc(C(F)(F)F)c2)s1
